A selection: hits, their analogues and other compounds. The true share with any hit is near 6.7%.
C diff growth: C. difficile growth inhibitors, primary screen, HTS; Clostridium difficile clinical isolate growth, OD600, 24 h; stronger effect = lower value; growth activity, negative = inhibition, % at 16 µg/mL (by protocol); 0.25% of 86,000 active; AID 1259249, 2017;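 active = mean growth activity at or below -80% and every replicate also at or below -80%; inconclusive = mean at or below -80% but some replicate above -80%; inactive = mean growth activity above -80%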;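 also: 0% = DMSO wells and -100% = levofloxacin 16 µg/mL wells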
T cruzi growth-1: T. cruzi intracellular proliferation inhibitors, primary screen, cell-based, beta-gal Tulahuen parasites, NIH3T3 host, luminescence; inhibition, % at 8.34 µM; T. cruzi beta-gal in NIH3T3, GalScreen luminescence, 90 h; 5.9% of 77,000 active;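 active = mean inhibition above about 93%, with at least 55% of replicates each passing it, limit read from the data, passing the limit was not always enough; inconclusive = only one of those two conditions holds; inactive = neither condition holds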
Pf Dd2 growth: P. falciparum Dd2 growth inhibitors, primary screen, SYBR Green fluorescence, single dose replicates. activity change, % at 10 µM. 2.3% of 94,000 active. 72 h; stronger effect = lower value; in the data active = activity change below about -80%; inconclusive = no clear call, values can overlap the other calls
T cruzi growth-2: T. cruzi intracellular proliferation inhibitors, confirmation, cell-based, NIH3T3 host, beta-gal parasite, luminescence, cherry-pick. shares compounds with T cruzi growth-1. T. cruzi beta-gal in NIH3T3, GalScreen luminescence, 90 h. inhibition, % at 8.35 µM. 72% of 5,600 active;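 active = mean replicate inhibition above about 95% and at least 55% of replicates individually reaching it, limit read from the data; inconclusive = only one of the two criteria is met; inactive = neither criterion is met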
T cruzi growth-3: inhibitors of intracellular T. cruzi replication, confirmation, NIH3T3 host cells, beta-gal parasites, cherry-pick, set 2. shares compounds with T cruzi growth-1. T. cruzi beta-gal in NIH3T3, GalScreen luminescence, 90 h. inhibition, % at 2.09 µM. 21% of 5,600 active. AID 651740, 2012;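 active = mean inhibition above about 95%, with at least 55% of replicates also reaching it, limit read from the data; inconclusive = meets just one of the two conditions; inactive = meets neither condition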;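 also: plate controls were neutral control median for no effect and positive control median for full effect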
NIH3T3 tox: cytotoxicity in mouse NIH/3T3 fibroblasts, confirmation, cytotoxicity control for T. cruzi proliferation inhibitor project, cell-based, cherry-pick, single point; NIH/3T3 viability, CellTiter-Glo ATP luminescence, 90 h; shares compounds with T cruzi growth-1; 14% of 5,600 active; cytotoxicity (signal decrease), % at 8.35 µM;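 active = mean signal decrease across replicates above about 35% based on untreated-well scatter, with enough replicates individually passing, limit read from the data; inconclusive = no rule stated though some were filed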;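 also: 0% = median of neutral control wells and 100% = median of positive control wells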
3T3 cytotox 2: NIH/3T3 fibroblast cytotoxicity, confirmation, cytotoxicity control, cell-based, cherry-pick, single point, set 2 | shares compounds with T cruzi growth-1 | NIH/3T3 viability, CellTiter-Glo ATP luminescence, 90 h | inhibition, % at 24.9 µM | 56% of 5,600 active;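 active = mean loss of cell viability signal at or above a set limit, and enough replicates individually reaching it; inconclusive = meets only the mean limit or only the replicate share; inactive = meets neither condition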;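 also: 0% = median of neutral control wells and 100% = median of positive control wells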
An asterisk follows results filed as active.

`C/C=C/c1ccc2c(c1)O[C@H](CN(C)Cc1cncnc1)[C@@H](C)CN([C@@H](C)CO)S2(=O)=O` gave C diff growth -5 and Pf Dd2 growth -13.
Screening C[C@@H]1CN([C@@H](C)CO)S(=O)(=O)c2ccc(-c3ccccc3)cc2O[C@@H]1CN(C)Cc1ccccc1 returned C diff growth 3, T cruzi growth-1 121*, Pf Dd2 growth -15, T cruzi growth-2 103*, T cruzi growth-3 106*, NIH3T3 tox 48* and 3T3 cytotox 2 105*.
For COc1ccc2c3c(n(C)c2c1)[C@@H](CO)N(Cc1ccccc1F)CC31CCN(C(C)=O)CC1 the results were Pf Dd2 growth 75.
O=C(C[C@@H]1C[C@H]2c3cc(NS(=O)(=O)c4ccccc4)ccc3O[C@H]2[C@H](CO)O1)NCC1CC1 was read as C diff growth -1, T cruzi growth-1 -78 and Pf Dd2 growth -23.
C[C@H]1CN([C@@H](C)CO)C(=O)c2cc(NC(=O)NC3CCCCC3)ccc2O[C@H]1CN(C)Cc1ccc2c(c1)OCO2 was read as C diff growth -4, T cruzi growth-1 inconclusive, Pf Dd2 growth -2, T cruzi growth-2 104*, T cruzi growth-3 99*, NIH3T3 tox inconclusive and 3T3 cytotox 2 41*.
CO[C@H]1CN(C)C(=O)c2cc(NC(=O)CC(F)(F)F)ccc2OC[C@@H](C)NC[C@H]1C was read as C diff growth -1 and Pf Dd2 growth 15.
For C[C@@H]1CCCCO[C@@H](CN(C)C)[C@H](C)CN([C@@H](C)CO)C(=O)c2cc(NC(=O)Nc3ccc(F)cc3)ccc2O1 the results were C diff growth 5, T cruzi growth-1 0 and Pf Dd2 growth 33.
C[C@H]1CN([C@@H](C)CO)C(=O)c2cc(NS(=O)(=O)c3ccc(Cl)cc3)ccc2O[C@H]1CN(C)Cc1ccc(C(F)(F)F)cc1 was read as C diff growth 27, T cruzi growth-1 129*, Pf Dd2 growth -29, T cruzi growth-2 109*, T cruzi growth-3 72, NIH3T3 tox 32 and 3T3 cytotox 2 103*.
`C/C=C/c1ccc2c(c1)O[C@H](CN(C)C(=O)Cc1ccccc1)[C@@H](C)CN([C@@H](C)CO)S2(=O)=O` gave C diff growth -7 and Pf Dd2 growth -57.
`Cn1cnc(S(=O)(=O)N2CCCCN3[C@H](CO)[C@@H](c4ccc(-c5ccccc5)cc4)[C@@H]3C2)c1` gave C diff growth -6, T cruzi growth-1 100*, Pf Dd2 growth 26, T cruzi growth-2 65, T cruzi growth-3 -2, NIH3T3 tox 11 and 3T3 cytotox 2 28*.
COc1ccc(S(=O)(=O)Nc2ccc3c(c2)C(=O)N([C@H](C)CO)C[C@H](C)[C@@H](CN(C)C(=O)CCC(F)(F)F)OCCCC[C@@H](C)O3)cc1 was read as C diff growth -6, T cruzi growth-1 -27 and Pf Dd2 growth 10.
Screening O=C(Nc1ccccc1F)N1CCCCN2[C@H](CO)[C@@H](c3ccc(C4=CCCCC4)cc3)[C@H]2C1 returned C diff growth 20, T cruzi growth-1 103*, Pf Dd2 growth -55, T cruzi growth-2 111*, T cruzi growth-3 73, NIH3T3 tox 39* and 3T3 cytotox 2 107*.
CCNC(=O)C[C@H]1C=C[C@@H](NC(=O)C2CC2)[C@@H](CO)O1 was read as C diff growth 3 and Pf Dd2 growth 12.
For O=C(C[C@@H]1CC[C@H]2[C@@H](COC[C@H](O)CN2Cc2ccc(F)cc2)O1)NCc1ccncn1 the results were C diff growth 4, T cruzi growth-1 38 and Pf Dd2 growth 19.
C[C@@H]1CCCCO[C@H](CN(C)Cc2ccc(C(F)(F)F)cc2)[C@@H](C)CN([C@@H](C)CO)C(=O)c2cc(NS(=O)(=O)c3cccs3)ccc2O1 was read as C diff growth -3, T cruzi growth-1 112*, Pf Dd2 growth -30, T cruzi growth-2 92, T cruzi growth-3 112*, NIH3T3 tox 1 and 3T3 cytotox 2 106*.
`C[C@@H]1CCCCO[C@@H](CN(C)S(=O)(=O)c2cn(C)cn2)[C@@H](C)CN([C@H](C)CO)C(=O)c2cc(NC(=O)Nc3cccc4ccccc34)ccc2O1` gave C diff growth 13, T cruzi growth-1 -17 and Pf Dd2 growth -39.
Screening C[C@@H]1CN([C@H](C)CO)C(=O)c2cc(C#CCN(C)C)cnc2O[C@@H]1CN(C)Cc1ccc(-c2ccccc2)cc1 returned C diff growth 12 and T cruzi growth-1 63.
Screening C[C@H]1CN([C@@H](C)CO)C(=O)c2cc(NC(=O)Nc3cccc4ccccc34)ccc2O[C@@H]1CN(C)Cc1ccc(C(F)(F)F)cc1 returned C diff growth -3, T cruzi growth-1 87*, Pf Dd2 growth 12, T cruzi growth-2 109*, T cruzi growth-3 44, NIH3T3 tox 13 and 3T3 cytotox 2 11.
Screening COc1ccc(CN(C)C[C@H]2Oc3ccc(NS(=O)(=O)c4ccc(Cl)cc4)cc3CC(=O)N([C@@H](C)CO)C[C@@H]2C)cc1 returned C diff growth -29, T cruzi growth-1 107*, Pf Dd2 growth -51, T cruzi growth-2 97*, T cruzi growth-3 79, NIH3T3 tox 5 and 3T3 cytotox 2 86*.
`O=C(C[C@@H]1CC[C@@H]2[C@H](COC[C@@H](O)CN2C(=O)Nc2cccc(Cl)c2)O1)N1CCCCC1` gave C diff growth 29, T cruzi growth-1 109*, Pf Dd2 growth 0, T cruzi growth-2 39, T cruzi growth-3 21, NIH3T3 tox -1 and 3T3 cytotox 2 -21.
`CCCC#Cc1ccc2c(c1)O[C@H](CN(C)C(=O)NCCC)[C@H](C)CN([C@H](C)CO)S2(=O)=O` gave C diff growth 6, T cruzi growth-1 -42 and Pf Dd2 growth -23.
For C[C@@H]1CCCCO[C@H](CN(C)C(=O)Nc2ccc(C(F)(F)F)cc2)[C@@H](C)CN([C@H](C)CO)C(=O)c2cc(N(C)C)ccc2O1 the results were C diff growth 0, T cruzi growth-1 89 and Pf Dd2 growth -41.
Screening CC(C)CC#Cc1cnc2c(c1)C(=O)N([C@@H](C)CO)C[C@@H](C)[C@H](CN(C)S(C)(=O)=O)O2 returned C diff growth -7, T cruzi growth-1 41 and Pf Dd2 growth -13.
Screening Cn1cnc(S(=O)(=O)N[C@H]2C=C[C@@H](CC(=O)N3CCN(c4ccccc4)CC3)O[C@@H]2CO)c1 returned C diff growth 7, T cruzi growth-1 4 and Pf Dd2 growth 1.
